Source: PubChem (several laboratories)
Ins promoter up: insulin promoter activators in MIN6 cells, imaging, high-content screening, mouse beta cells; MIN6 insulin promoter-GFP reporter; hits give high values; z-score at 5 µM; AID 1625, 2009; hit rate 0.3% among 190,000;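 active means z-score above 3 at 5 µM with at least 500 cells counted in the well; inconclusive means wells under 500 cells, flagged as cytotoxic or low count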
WT yeast gro inh: growth inhibition of WT strain, primary screen, mitochondrial fusion inhibitor project, WT and mutant strains, chemical genetic | mitochondrial fusion phenotypic screen | inhibition, % at 10 µM | hit rate 2.1% among 190,000; in the data active means inhibition above about 58%; tested in S. cerevisiae
Cl transport mod: KCC2 cotransporter modulators, thallium flux, primary screen, cell-based, HEK293 KCC2, FluoZin-2 fluorescence, MLSMR | Solute carrier family 12 member 5 (Homo sapiens), Q9H2X9 | KCC2 cells, thallium flux FluoZin-2 fluorescence | B-score of Tl+ flux slope (higher = more flux/activation; lower = inhibition) at 10 µM | hit rate 2.2% among 190,000 | AID 1456, 2008;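 active means thallium flux slope and its plate-corrected score both differing from the plate sample mean at a set confidence after two filtering rounds, in either direction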;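 further: slope of fluorescence scaled to starting intensity during 10 to 20 s after thallium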
INS promoter inh: inhibitors of insulin promoter-driven GFP, primary screen, imaging, TRM-6 cells (human fetal islet line), eGFP reporter, cell count | AID 1273, 2008 | reporter expression induced with tamoxifen | hit rate 0.9% among 130,000 | inhibition, % at 2 µM;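 active means inhibition above the mean plus 3 SD, with well images judged a real hit on visual review, cut at about 60% in these data, passing the limit was not always enough; inconclusive means inhibition over the cutoff but images rejected on review; inactive means inhibition not above the cutoff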
ROMK mod: ROMK potassium channel modulators, primary screen, cell-based, thallium flux, MLSMR library | ATP-sensitive inward rectifier potassium channel 1 (Homo sapiens), P48048 | Tet-inducible ROMK, thallium flux fluorescence; actives lie on both sides | B-score at 10 µM | hit rate 2% among 130,000 | AID 1918, 2009;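 active means signal ratio slope over the read window, or its plate-corrected B-score, at least 3 SD from the plate mean, either direction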;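 further: B-score of the F/F0 ratio slope over 7 to 12 s after thallium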
Target sequence (P48048 whole entry, looked up): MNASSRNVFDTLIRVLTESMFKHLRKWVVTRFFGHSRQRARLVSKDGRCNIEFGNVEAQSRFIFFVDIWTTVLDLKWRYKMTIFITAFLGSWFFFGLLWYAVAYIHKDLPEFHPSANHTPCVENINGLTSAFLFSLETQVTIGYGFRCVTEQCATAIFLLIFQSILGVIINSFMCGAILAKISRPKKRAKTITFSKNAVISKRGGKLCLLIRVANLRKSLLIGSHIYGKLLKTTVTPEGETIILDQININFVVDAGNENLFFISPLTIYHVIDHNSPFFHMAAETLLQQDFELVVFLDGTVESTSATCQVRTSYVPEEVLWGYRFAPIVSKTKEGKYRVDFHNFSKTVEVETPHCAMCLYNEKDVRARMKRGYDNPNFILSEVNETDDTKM
L major viab: Leishmania major promastigote growth inhibition, primary screen | Leishmania major promastigotes, resazurin fluorescence viability | inhibition, % at 10 µM | AID 1063, 2008 | hit rate 9% among 200,000; in the data active means inhibition above about 50%;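 further: promastigotes grown with compound for 44 hours at 28 °C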
KCC2 sec1: KCC2 modulators in sodium-free buffer, confirmation, cell-based, HEK293 KCC2, thallium flux, secondary assay; FluoZin2 fluorescence; hits give high values; hit rate 15% among 3,700; shares compounds with Cl transport mod; normalised thallium flux (F/F0 slope) at 10 µM;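 active means thallium flux slope above the same plate's solvent-only control mean plus 3 SD; inconclusive means the two replicate wells disagree; inactive means no significant difference from solvent-only control wells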
KCC2 bumet counter: thallium flux persisting under bumetanide in KCC2 cells, confirmation, counter-screen for KCC2 modulator project, cell-based, HEK293 KCC2, FluoZin2, secondary assay 3 | hit rate 49% among 3,700 | normalized thallium flux at 10 µM | HEK293-KCC2 + bumetanide/ouabain; hits give high values | AID 1714, 2009 | shares compounds with Cl transport mod;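 active means thallium entry rate above the same plate's blocked-transporter control wells by more than 3 SD; inconclusive means the two repeat wells disagree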;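 further: raw slope of fluorescence over initial fluorescence between 10 and 20 s after thallium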
KCC2 sec2: KCC2 modulators without ouabain present, confirmation, cell-based, HEK293 KCC2, thallium flux, FluoZin2, secondary assay 2 | shares compounds with Cl transport mod | thallium flux FluoZin2 fluorescence; actives lie on both sides; F/F0 rise rate, 10–20 s post-thallium | normalized thallium flux at 10 µM | hit rate 23% among 3,700 | AID 1715, 2009;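 active means thallium flux slope more than 3 SD above or below the plate's solvent-only control mean, mostly below; inconclusive means the two repeat wells disagreed; inactive means no significant shift from solvent-only controls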;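 further: raw slope with 0.1% DMSO as baseline and bumetanide as block control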
HEK counter1: thallium flux modulation in parental HEK cells, confirmation, counter-screen for KCC2 modulator project, cell-based, counterscreen 1. shares compounds with Cl transport mod. HEK293 parental cells, thallium flux FluoZin2, ouabain; baseline-ratio fluorescence slope, 10–20 s after thallium. thallium flux rate (normalised fluorescence) at 10 µM. hit rate 46% among 3,700;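 active means thallium flux rate significantly above the same plate's solvent-only control wells, beyond their mean plus 3 SD; inconclusive means the two replicate wells gave conflicting results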
KCC2 ouabain: KCC2 inhibitors and activators, ouabain retest, confirmation, HEK-KCC2 cells; shares compounds with Cl transport mod; HEK293-KCC2, thallium flux FluoZin2 fluorescence; bidirectional: low = inhibitor, high = activator; raw Tl+ flux slope (below DMSO = inhibition, above = activation) at 10 µM; hit rate 48% among 3,700; AID 1717, 2009;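 active means thallium flux slope beyond 3 SD from same-plate DMSO control mean in most replicates, usually higher, sometimes lower; inconclusive means repeat tests gave conflicting results; inactive means no significant difference from controls in most replicates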;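 further: slope of initial-normalized fluorescence between seconds 10 and 20 after thallium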
HEK counter2: native HEK Tl+ uptake effects, second counter-screen – HEK cells, counterscreen 2, counter-screen for KCC2 modulator project, confirmation | HEK293 parental, thallium flux FluoZin-2 fluorescence slope | thallium flux slope at 10 µM | shares compounds with Cl transport mod | AID 1718, 2009 | hit rate 33% among 3,700;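 active means thallium flux slope above the same plate's solvent-control mean plus 3 SD in both duplicate wells; inconclusive means duplicate wells that disagreed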;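 further: run without ouabain in cells lacking the KCC2 cotransporter; slope of fluorescence scaled to its starting value between 10 and 20 s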
* hit, by the source's call; u = inconclusive; x = not tested or not shown. Only some compounds are listed: those with a hit (about 12% of all), similar ones and a draw of the others.

SMILES	Ins promoter up	WT yeast gro inh	Cl transport mod	INS promoter inh	ROMK mod	L major viab	KCC2 sec1	KCC2 bumet counter	KCC2 sec2	HEK counter1	KCC2 ouabain	HEK counter2
O=C1OC(Nc2ccc(F)cc2F)c2ccccc21 (stereo not given)	-0.54	2.0	x	21.4	0.205	-3.0	0.00656	0.00502	0.0268	0.00765	0.0186	0.0106
Cc1cc(Cl)cc(Cl)c1OCCOc1cccc2cccnc12	x	x	-6.98*	-83.9	0.112	4.5	0.00571	0.00449	0.0292	0.00807	0.0178	0.0115
CCCOc1c(Br)cc(C(=O)NCC)cc1OC	-0.23	2.7	-0.127	-87.5	0.00252	4.9	x	x	x	x	x	x
COc1cc2c(cc1OC)C(c1ccc(-c3cc(Cl)ccc3Cl)o1)=NCC2	-0.18	19.8	0.00408	-29.6	-0.746	39.6	x	x	x	x	x	x
COC(=O)c1ccc(C)c(NC(=S)NCc2ccc(Cl)cc2)c1	-0.51	5.7	-0.0667	x	x	1.9	x	x	x	x	x	x
CCOC(=O)c1ccc(NC(=O)COC(=O)Cc2csc(-c3ccccc3)n2)cc1	-0.3	18.4	-4.88*	x	x	-2.3	0.00609*	0.0154*	u	0.0114*	0.0164*	0.0108
O=C(CC1NC(=O)NC1=O)Nc1ccc(Cl)cc1 (stereo not given)	1.42	-26.3	x	46.1	x	-1.7	x	x	x	x	x	x
Cc1nn(-c2ccccc2)c2nc(C(Cl)(Cl)Cl)[nH]c(=O)c12	1.38	x	90.8*	x	x	x	0.00641	0.0714*	u	0.0635*	0.0654*	0.0504*
CCc1ccc(OCCNC(=O)c2ccccc2SCc2ccccc2)cc1	-0.45	37.2	x	-29.0	x	2.7	0.00823	u	0.024*	0.00376	0.0146*	0.0107
COc1cccc(NC(=O)COC(=O)Cc2ccc(Cl)cc2)c1	-0.97	6.6	-1.36	x	-1.33	-2.8	x	x	x	x	x	x
COC(=O)CSc1nc2nc(C)c(Br)cc2[nH]1	-0.32	14.2	0.255	17.2	1.46	0.1	x	x	x	x	x	x
CCN(CC)c1ccc2c(C)c(-c3ccc(N)cc3)c(=O)oc2c1	-0.07	6.6	-5.05*	1.8	0.166	12.5	0.0097	0.0105*	u	0.00647	0.0158*	0.0103
CCOC(=O)c1sc2nc[nH]c(=O)c2c1C	-0.3	17.2	5.81*	41.9	-0.0715	5.9	0.00844	0.00644	0.0301	0.00755	0.0234	u
Cc1ccc(/C=N/NC(=O)c2ccc(Br)o2)s1	-1.23	5.8	5.31*	-26.9	0.609	6.0	0.0091	0.00924*	0.033	u	0.0205	0.012
Cc1onc(-c2c(Cl)cccc2Cl)c1C(=O)c1c[nH]c(C(=O)NCC2CCCO2)c1 (stereo not given)	-1.02	-8.3	0.0377	x	-1.32	3.9	x	x	x	x	x	x
CC1CCCCN1CCCn1c(=S)[nH]c2ccccc2c1=O (stereo not given)	-0.51	10.9	x	26.7	x	7.0	x	x	x	x	x	x
